Common to all, as to parameters: scale not given: direction of the effect not stated beside the values
The target in test [1] is Protein translocase subunit SecA (Escherichia coli (strain K12)) (UniProt P10408). Description: Assay to Identify E. coli SecA ATPase Inhibitors. The class given is functional. The settings on record: 30 µM.
Test [2] deals with T1, Ubiquitin-activating enzyme e1, putative (Leishmania donovani (strain BPK282A1)) (UniProt E9BSI1).
T1 sequence (whole entry): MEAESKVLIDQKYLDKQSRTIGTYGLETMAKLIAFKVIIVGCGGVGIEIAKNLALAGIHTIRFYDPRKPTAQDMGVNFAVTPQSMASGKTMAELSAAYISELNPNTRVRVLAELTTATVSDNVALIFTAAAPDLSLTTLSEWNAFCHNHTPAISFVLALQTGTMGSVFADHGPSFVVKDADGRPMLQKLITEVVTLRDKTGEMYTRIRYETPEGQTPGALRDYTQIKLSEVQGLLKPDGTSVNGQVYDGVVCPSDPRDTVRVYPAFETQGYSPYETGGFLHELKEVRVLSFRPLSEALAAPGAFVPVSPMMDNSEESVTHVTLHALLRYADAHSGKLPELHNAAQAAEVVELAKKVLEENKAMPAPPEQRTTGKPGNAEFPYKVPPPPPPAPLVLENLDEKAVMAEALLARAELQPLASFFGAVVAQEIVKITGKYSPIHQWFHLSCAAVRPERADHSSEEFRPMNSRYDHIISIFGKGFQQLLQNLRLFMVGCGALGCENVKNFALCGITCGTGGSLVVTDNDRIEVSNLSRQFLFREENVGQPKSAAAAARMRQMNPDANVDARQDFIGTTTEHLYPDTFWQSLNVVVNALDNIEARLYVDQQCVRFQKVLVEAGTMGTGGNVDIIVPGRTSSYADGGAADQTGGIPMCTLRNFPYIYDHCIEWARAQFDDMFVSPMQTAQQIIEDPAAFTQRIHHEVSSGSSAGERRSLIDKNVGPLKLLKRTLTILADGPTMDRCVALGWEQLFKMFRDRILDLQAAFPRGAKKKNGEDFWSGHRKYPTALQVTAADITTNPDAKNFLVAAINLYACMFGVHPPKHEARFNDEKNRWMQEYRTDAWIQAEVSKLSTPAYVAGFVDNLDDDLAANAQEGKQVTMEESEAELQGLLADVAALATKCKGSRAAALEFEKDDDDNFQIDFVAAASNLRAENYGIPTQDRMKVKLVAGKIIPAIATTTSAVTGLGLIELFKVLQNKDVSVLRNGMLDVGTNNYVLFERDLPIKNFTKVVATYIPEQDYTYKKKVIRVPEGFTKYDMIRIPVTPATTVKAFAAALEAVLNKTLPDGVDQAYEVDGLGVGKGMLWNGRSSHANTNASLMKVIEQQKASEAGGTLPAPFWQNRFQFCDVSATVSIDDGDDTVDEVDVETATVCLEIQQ
Description: Leishmania donovani Ubiquitin Activating Enzyme (LdE1). Format: functional. Conditions: 30 µM.

Test [3] concerns the target AMP-activated protein kinase, AMPK (Homo sapiens) (UniProt P54646+O43741+P54619+Q9UGJ0+Q9Y478+Q13131+Q9UGI9). Description: AMP-dependent Kinase enzyme assay. An in vitro enzyme assay that detects ADP turnover that is directly proportional to AMPK activity. This uses naive AMPK that is activated during the assay with MK-8722. Conditions: 30 µM. The class given is functional.

For test [4], the target named is Sialic acid-binding Ig-like lectin 9 (Homo sapiens) (UniProt Q9Y336). In words: Hs-Siglec9 ALPHAscreen SOP 20170721. Conditions: 10 µM. In general terms: Bead proximity is the source of the signal in Alpha formats.
Sequence of Sialic acid-binding Ig-like lectin 9 (Homo sapiens) (Q9Y336 whole entry): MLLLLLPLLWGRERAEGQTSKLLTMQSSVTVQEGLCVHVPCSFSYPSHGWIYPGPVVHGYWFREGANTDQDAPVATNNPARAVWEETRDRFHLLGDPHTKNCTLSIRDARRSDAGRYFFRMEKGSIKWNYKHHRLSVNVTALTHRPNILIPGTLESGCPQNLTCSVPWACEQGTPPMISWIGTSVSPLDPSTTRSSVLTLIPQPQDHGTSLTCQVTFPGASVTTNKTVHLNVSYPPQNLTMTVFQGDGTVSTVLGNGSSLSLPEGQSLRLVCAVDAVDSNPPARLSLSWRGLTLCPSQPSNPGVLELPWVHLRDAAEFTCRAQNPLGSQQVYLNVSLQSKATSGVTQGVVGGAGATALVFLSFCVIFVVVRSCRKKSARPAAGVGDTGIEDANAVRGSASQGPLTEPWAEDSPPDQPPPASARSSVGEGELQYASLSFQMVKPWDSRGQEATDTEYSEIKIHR
In the next test the test system is Trypanosoma cruzi. In words: Trypanosoma cruzi phosphomannomutase and mannose-1-phosphate guanylyltransferase assay. The class given is functional. Conditions: 10 µM.
Test [5] concerns the target T2, Arginase-2, mitochondrial (Homo sapiens) (UniProt P78540).
T2 sequence (whole entry): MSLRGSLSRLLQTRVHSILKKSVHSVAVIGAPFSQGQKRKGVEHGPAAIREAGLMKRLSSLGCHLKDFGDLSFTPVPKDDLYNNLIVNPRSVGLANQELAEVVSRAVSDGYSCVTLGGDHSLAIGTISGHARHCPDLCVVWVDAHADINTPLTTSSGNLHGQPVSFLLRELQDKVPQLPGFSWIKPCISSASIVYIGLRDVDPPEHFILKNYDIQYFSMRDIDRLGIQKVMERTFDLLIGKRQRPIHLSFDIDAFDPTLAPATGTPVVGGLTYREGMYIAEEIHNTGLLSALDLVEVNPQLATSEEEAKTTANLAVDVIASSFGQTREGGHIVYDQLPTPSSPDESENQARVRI
Description: in vitro enzyme assay to detect the production of urea directly proportional to the activity of Arginase II. Further: in the data most compounds retested in dose-response had high values. The class given is functional. The settings on record: 33.3 µM.

The target of test [6] is T3, Proteasome subunit beta (Trypanosoma cruzi) (UniProt O96673).
T3 sequence (whole entry): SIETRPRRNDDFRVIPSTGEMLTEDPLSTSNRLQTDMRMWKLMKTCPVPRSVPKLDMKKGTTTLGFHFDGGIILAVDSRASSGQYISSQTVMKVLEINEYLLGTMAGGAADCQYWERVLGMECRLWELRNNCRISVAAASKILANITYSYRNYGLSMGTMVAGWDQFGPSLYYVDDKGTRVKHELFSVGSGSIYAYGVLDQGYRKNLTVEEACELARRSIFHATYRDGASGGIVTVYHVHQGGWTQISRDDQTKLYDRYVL
In words: Trypanosoma cruzi proteasome chymotrypsin-like activity (TcProtChymo) assay. Further: in the data most compounds retested in dose-response had high values. Format: functional. Conditions: 9.37 µM.

The next test is filed under the species Homo sapiens. Description: To identify inhibition of the IFN signalling (Jak-Stat) pathway via expression of an eGFP reporter gene under the control of an IFN-stimulated response element (ISRE) containing MxA promoter. Format: functional. Conditions: 30 µM.
The target of test [7] is T4, Tyrosyl-tRNA synthetase, putative (Trypanosoma cruzi (strain CL Brener)) (UniProt Q4DSP6).
T4 sequence (whole entry): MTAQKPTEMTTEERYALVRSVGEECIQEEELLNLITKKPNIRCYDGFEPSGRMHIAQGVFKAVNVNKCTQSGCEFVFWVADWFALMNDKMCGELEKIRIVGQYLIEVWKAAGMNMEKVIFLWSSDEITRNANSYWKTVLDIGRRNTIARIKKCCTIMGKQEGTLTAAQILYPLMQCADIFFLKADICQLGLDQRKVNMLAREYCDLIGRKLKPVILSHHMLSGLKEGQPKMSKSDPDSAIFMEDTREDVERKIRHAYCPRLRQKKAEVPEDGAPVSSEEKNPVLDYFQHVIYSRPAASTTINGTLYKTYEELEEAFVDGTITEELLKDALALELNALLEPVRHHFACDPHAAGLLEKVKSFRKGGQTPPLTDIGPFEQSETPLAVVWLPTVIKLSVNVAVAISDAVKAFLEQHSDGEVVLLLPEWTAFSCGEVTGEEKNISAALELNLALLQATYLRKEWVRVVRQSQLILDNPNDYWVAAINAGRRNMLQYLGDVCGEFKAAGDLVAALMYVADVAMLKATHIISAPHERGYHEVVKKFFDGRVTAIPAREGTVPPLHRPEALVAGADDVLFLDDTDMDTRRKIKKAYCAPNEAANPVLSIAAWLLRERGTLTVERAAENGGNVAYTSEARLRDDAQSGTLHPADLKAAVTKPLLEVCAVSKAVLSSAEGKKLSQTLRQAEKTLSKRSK
Description: Trypanosoma cruzi tyrosyl tRNA synthetase (TcYRS) _High Tyrosine SOP. Further: in the data most compounds retested in dose-response had high values. The class given is functional. Conditions: 30 µM.

For test [8], the target named is T4, Tyrosyl-tRNA synthetase, putative (Trypanosoma cruzi (strain CL Brener)). Description: Trypanosoma cruzi tyrosyl tRNA synthetase (TcYRS) SOP. Format: functional. The settings on record: 30 µM.
Test [9] has as its target Chromo domain-containing protein 1 (Saccharomyces cerevisiae (strain ATCC 204508 / S288c) (Baker's yeast)) (UniProt P32657). Description: ScCHD-1 Enzyme Inhibition Assay. Further: in the data most compounds retested in dose-response had high values. The class given is functional. Conditions: 30 µM.

For some of these results: Potency and affinity values are given separately.

Sequence of Protein translocase subunit SecA (Escherichia coli (strain K12)) (P10408 whole entry): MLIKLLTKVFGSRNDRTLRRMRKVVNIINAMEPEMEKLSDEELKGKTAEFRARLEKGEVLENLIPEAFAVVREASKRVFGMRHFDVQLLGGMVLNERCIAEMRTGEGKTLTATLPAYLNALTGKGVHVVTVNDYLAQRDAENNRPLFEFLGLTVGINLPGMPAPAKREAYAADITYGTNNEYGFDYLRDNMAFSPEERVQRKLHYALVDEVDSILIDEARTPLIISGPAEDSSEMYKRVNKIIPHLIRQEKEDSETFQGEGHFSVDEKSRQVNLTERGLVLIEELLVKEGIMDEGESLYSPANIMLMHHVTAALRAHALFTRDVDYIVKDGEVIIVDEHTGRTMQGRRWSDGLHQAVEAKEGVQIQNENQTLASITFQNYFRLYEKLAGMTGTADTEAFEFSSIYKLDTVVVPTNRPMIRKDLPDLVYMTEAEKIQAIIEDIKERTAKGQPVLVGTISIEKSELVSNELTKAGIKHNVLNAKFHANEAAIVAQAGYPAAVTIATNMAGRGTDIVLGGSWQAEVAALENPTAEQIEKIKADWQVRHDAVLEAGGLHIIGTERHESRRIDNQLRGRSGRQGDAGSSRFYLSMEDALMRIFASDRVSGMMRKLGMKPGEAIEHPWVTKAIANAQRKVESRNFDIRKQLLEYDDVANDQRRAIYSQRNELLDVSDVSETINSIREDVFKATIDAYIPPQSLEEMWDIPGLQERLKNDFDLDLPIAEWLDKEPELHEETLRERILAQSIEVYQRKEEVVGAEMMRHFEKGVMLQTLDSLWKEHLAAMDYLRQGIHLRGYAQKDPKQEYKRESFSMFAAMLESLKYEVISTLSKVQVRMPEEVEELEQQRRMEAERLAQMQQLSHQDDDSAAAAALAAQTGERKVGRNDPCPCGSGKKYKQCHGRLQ
Sequence of Chromo domain-containing protein 1 (Saccharomyces cerevisiae (strain ATCC 204508 / S288c) (Baker's yeast)) (P32657 whole entry, the tested form may be a part): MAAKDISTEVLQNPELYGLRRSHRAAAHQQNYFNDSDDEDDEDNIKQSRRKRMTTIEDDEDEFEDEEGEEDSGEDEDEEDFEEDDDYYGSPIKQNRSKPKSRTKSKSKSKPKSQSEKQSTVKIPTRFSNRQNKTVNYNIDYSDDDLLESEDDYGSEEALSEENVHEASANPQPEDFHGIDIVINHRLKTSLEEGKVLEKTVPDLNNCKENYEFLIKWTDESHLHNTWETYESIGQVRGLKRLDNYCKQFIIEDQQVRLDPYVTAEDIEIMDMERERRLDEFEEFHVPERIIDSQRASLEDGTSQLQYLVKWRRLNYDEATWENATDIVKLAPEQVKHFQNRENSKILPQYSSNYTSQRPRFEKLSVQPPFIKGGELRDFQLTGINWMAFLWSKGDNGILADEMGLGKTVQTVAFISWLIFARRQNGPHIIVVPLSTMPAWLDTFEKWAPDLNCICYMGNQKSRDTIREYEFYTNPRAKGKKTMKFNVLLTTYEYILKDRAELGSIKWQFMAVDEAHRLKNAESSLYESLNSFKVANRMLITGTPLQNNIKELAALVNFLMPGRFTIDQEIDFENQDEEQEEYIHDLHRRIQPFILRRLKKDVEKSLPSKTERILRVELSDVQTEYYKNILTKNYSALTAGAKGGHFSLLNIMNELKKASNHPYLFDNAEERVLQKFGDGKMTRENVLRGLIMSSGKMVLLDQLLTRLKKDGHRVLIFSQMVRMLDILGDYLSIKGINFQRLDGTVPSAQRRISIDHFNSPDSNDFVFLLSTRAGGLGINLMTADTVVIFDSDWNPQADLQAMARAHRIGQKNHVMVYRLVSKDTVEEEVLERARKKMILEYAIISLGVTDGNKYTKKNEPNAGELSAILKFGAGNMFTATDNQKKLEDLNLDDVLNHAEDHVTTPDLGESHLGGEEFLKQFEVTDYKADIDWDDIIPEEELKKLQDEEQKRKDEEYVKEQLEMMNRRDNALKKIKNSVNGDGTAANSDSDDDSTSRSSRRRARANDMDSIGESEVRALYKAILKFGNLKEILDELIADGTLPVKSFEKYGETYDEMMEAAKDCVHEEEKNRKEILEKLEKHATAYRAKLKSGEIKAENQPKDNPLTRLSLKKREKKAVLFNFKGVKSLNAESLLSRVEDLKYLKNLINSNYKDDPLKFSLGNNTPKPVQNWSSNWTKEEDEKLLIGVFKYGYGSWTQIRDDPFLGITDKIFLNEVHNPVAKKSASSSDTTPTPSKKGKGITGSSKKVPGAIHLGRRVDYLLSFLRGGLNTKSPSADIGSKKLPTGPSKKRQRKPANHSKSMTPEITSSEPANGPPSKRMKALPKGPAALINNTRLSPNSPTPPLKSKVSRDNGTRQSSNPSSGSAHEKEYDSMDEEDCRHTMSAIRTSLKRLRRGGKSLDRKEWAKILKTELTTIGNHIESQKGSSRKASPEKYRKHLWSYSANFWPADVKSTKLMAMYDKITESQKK

For the compound `CCc1nccn1C1CCCN(C(=O)c2cnc3ccccc3n2)C1` (stereo not drawn), the Percent Effect is -5.47% in test [1]; 2.63% in test [2]; 7.07% in test [3]; 1.65% in test [4]; -1.07% in the test with Trypanosoma cruzi; -2.37% in test [5]. Besides, the Percent Effect in [6] was 7.77%; in the test filed under Homo sapiens, 24.6%; in test [7] it was 7.45%; in test [8], 10.4%; in [9], -2.28%.

As to `Cc1cnc(CNc2c(F)cccc2-n2cccn2)o1`, the Percent Effect in test [1] is 3.66%; in test [2], 12.5%; in test [3] it was -4.76%; in test [4] it was 5.6%; in the test with Trypanosoma cruzi, -8.46%; in test [5], 2.65%. The Percent Effect was determined as 13.7% in test [6]; 5.49% in the test listed under Homo sapiens; 4.21% in [7]; 5.13% in test [8]; 101% in [9].

In the case of `O=C(c1n[nH]c(=O)c2ccccc12)N1CCCCC1c1ccn[nH]1` (stereo not drawn), the Percent Effect was -1.96% in test [1]; 1.35% in [2]; 14.9% in [3]; -7.74% in test [4]; -5.53% in the test with Trypanosoma cruzi; -8.12% in [5]. The Percent Effect in test [6] was 1.72%; in the test filed under Homo sapiens, 0.863%; in test [7], 4.3%; in test [8], 6.49%; in test [9], -5.69%.

In the case of `O=C(CCC1CCCO1)NS(=O)(=O)c1ccc(Cl)cc1` (stereo not drawn), the Percent Effect in test [1] is -3.22%; in [2], 18.9%; in test [3], -10.2%; in test [4], 0.394%; in the test with Trypanosoma cruzi, -4.81%; in test [5], -2%. For the same compound, the Percent Effect was 17.5% in test [6]; 16.7% in the test listed under Homo sapiens; 8.37% in [7]; 18.5% in [8]; -1.63% in test [9].

As for `CC(c1ccco1)N(C)Cc1nc2c(cnn2C)c(=O)[nH]1` (stereo not drawn), the Percent Effect in test [1] is -2.49%; in test [2], 24.3%; in test [3] it was -5.7%; in test [4], 5.24%; in the test on Trypanosoma cruzi, 3.44%; in test [5], 2.77%. Besides, the Percent Effect in [6] is 15.1%; in the test filed under Homo sapiens it was 11.7%; in test [7], -8.91%; in [8], 28.1%; in test [9], -9.16%.

Turning to `O=C(c1ccsc1)N1CCCC(c2cc(C(F)(F)F)[nH]n2)C1` (stereo not drawn), the Percent Effect is -8.76% in test [1]; 5.26% in test [2]; 10.2% in test [3]; -0.389% in test [4]; -4.39% in the test with Trypanosoma cruzi; 0.719% in test [5]. Besides, the Percent Effect in test [6] is -2.12%; in the test listed under Homo sapiens, 24.2%; in test [7], 0.493%; in test [8], 3.7%; in test [9] it was 7.08%.

Turning to `O=C(NCCc1ccsc1)Nc1cccnc1N1CCCC1`, the Percent Effect in test [1] was -3.39%; in test [2], 26.3%; in test [3], -28.7%; in test [4] it was 0.502%; in the test with Trypanosoma cruzi it was 3.64%; in test [5], -2.88%. In addition, the Percent Effect in test [6] is 11.2%; in the test filed under Homo sapiens, -10.3%; in test [7], 8.37%; in test [8], 35.8%; in [9] it was -9.48%.

As to `Cc1ccc(CN2CCCC3(CCN(S(C)(=O)=O)C3)C2)o1` (stereo not drawn), the Percent Effect in test [1] is -3.67%; in [2] it was 8%; in [3], 11.7%; in test [4] it was 5.08%; with Trypanosoma cruzi, -1.97%; in [5], -4.43%. Moreover, the Percent Effect in test [6] was 3.96%; in the test listed under Homo sapiens, 15.2%; in test [7], 6.38%; in [8] it was 14.1%; in test [9], -3.22%.
